The panel holds about 83,000 compounds, 20% with a hit somewhere; the sample as a whole holds those more often.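 Cell lines were cultured in 96-well plates, exposed to a single compound concentration, and assessed for percent growth 48 hours later.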 Unmarked numbers belong to inactive results. The source made the active and inactive calls. The calls were made as follows: active = growth percent below 10; inactive = the rest.

The source of these data is PubChem BioAssay (NCI).

Holding throughout (experiment): NCI-60 one-dose screen, 48 h (100 = growth as untreated, 0 = no growth, -100 = all killed)
Common to all, as to conditions: 10 µM unless noted

In assay [1] the test system is SR leukemia.
Assay [2] relates to RPMI-8226 leukemia.
Assay [3] concerns OVCAR-8 ovarian.
Assay [4] has as its system OVCAR-4 ovarian.
For assay [5], the system named is SK-OV-3 ovarian.
For assay [6], the system named is IGROV1 ovarian.
In assay [7] the test system is OVCAR-3 ovarian.
Assay [8] has as its system HS 578T breast.
Assay [9] concerns NCI/ADR-RES ovarian.
Assay [10] deals with T-47D breast.
In assay [11] the test system is BT-549 breast.
Assay [12] deals with MDA-MB-435 melanoma.
Assay [13] concerns SW-620 colon.
In assay [14] the test system is MCF7 breast.
Assay [15] deals with HCT-116 colon.
Assay [16] concerns HCC-2998 colon.
The subject of assay [17] is KM12 colon.
The test system of assay [18] is OVCAR-5 ovarian.

`O=C(Nc1ccc(Cl)cn1)C1(c2ccccc2)CCCCC1`: the growth was -14.5% (active) in [1]; 93% in assay [2]; 113% in [3]; 91.6% in assay [4]; 117% in assay [5]; 534% in assay [6]. Besides, the growth in [7] is 118%; in assay [8] it was 107%; in assay [9], 125%; in assay [10], 94.7%; in assay [11] it was 98.4%; in assay [12] it was 125%. The growth in assay [13] is 96.6%; in assay [14], 96.3%; in [15], 117%; in assay [16], 99.1%; in [17], 101%.
Consider `Cc1ccc(C(=O)NN)cc1`, for which the growth in assay [1] was 80.3%; in assay [18], 116%; in assay [4], 98.2%; in assay [5], 110%; in [6], 124%; in assay [9] it was 103%. In addition, the growth in [10] was 109%; in assay [11], 98.8%; in [12], 109%; in assay [14] it was 99.7%; in assay [15] it was 100%; in assay [16] it was 99.5%.
In the case of `O=C(Nc1ccc(-n2cc(-c3ccncc3)c(-c3ccc(Cl)c(O)c3)n2)cc1)c1cc(Cl)cc(Cl)c1`, the growth was 15.8% in assay [1]; 58.5% in assay [3]; 64.6% in [18]; 91.8% in assay [4]; 54.9% in [5]; 63% in assay [6]. In addition, the growth was 85.6% in [7]; -14.5% (active) in assay [8]; 54.1% in assay [9]; 79.1% in assay [10]; 42.2% in [12]; 0.0883% (active) in assay [13]. Moreover, the growth in [14] is 51.6%; in assay [15], 16.1%; in assay [16], 33%; in assay [17], 19.3%.
Turning to `COc1ccc(C(=O)N2N=C(c3ccc(Br)cc3)CC2c2cn(-c3ccccc3)nc2-c2ccccc2)cc1` (stereo unspecified), the growth in [2] is 67.9%; in assay [3], 31.5%; in assay [18] it was 101%; in assay [4] it was 67.5%; in assay [5], 76.6%; in assay [6], 85.2%. Further, the growth in assay [7] is 53.4%; in assay [8] it was 85.2%; in [9], 41.5%; in [10], 61.1%; in assay [11], 87.7%; in assay [12], 48.6%. The growth in [13] was 29.6%; in assay [14], 33.8%; in assay [15] it was -23.3% (active); in [16] it was 55.9%; in assay [17] it was 55.6%.
For the molecule `CC1(C)Oc2cc3oc(=O)ccc3cc2C[C@@H]1OCCOS(=O)(=O)c1ccc(C#N)cc1`, the growth in assay [1] is 107%; in assay [2], 91.9%; in assay [3] it was 92.7%; in assay [4], 88%; in assay [6], 100%; in assay [7], 96%. The growth is 89.7% in assay [8]; 96.1% in [9]; 90.3% in [11]; 94.9% in assay [12]; 89.3% in [13]; 82.3% in assay [14]. For the same molecule, the values for the growth in assay [15], in assay [16] and in assay [17] were 110%, 103% and 103%, respectively.
`CC(=O)Nc1nc(C)c(C(=O)N/N=C/N2CCOCC2)s1`: the growth in assay [1] is 169%; in [2], 116%; in assay [3], 115%; in [4], 119%; in assay [5], 110%; in assay [6], 70.3%. For the same molecule, the growth in assay [7] was 104%; in assay [8], 97.6%; in assay [9] it was 120%; in [10], 102%; in [12], 127%; in assay [13] it was 107%. Also, the growth in [14] was 98.6%; in assay [15], 93.8%; in assay [16], 157%; in assay [17], 105%.
On to `CSC1=Nc2c(c(C)c(-c3ccccc3)n2CCCCl)C2=NC(=O)CN12`, for which the growth in [1] was 12.8%; in assay [2], 50.5%; in assay [3], 88.4%; in assay [4], 75.5%; in assay [5] it was 87.5%; in assay [6], 47.9%. Besides, the growth in assay [7] is 85.2%; in assay [8] it was 84.6%; in [9], 58%; in [10], 72.4%; in assay [11], 61.2%; in assay [12], -31.4% (active). In addition, the growth is 44.4% in assay [13]; 36.3% in assay [14]; 26.7% in assay [15]; 72.3% in [16]; 26.1% in [17].
As for `O=C(Nc1ccc(-n2cc(-c3ccncc3)c(-c3ccc(Cl)c(O)c3)n2)cc1)Nc1ccc(Cl)c(C(F)(F)F)c1`, the growth in [1] was -10.6% (active); in assay [3], 1.06% (active); in assay [18], 30.1%; in assay [4], 16.1%; in assay [5], 3.02% (active); in assay [6], -0.0868% (active). Also, the growth in [7] was 2.48% (active); in assay [8], -38.6% (active); in assay [9] it was 6.63% (active); in [10], 4.31% (active); in [12], -37.7% (active); in assay [13], 11%. Moreover, the growth in assay [14] was -0.973% (active); in [15] it was -15.8% (active); in assay [16] it was 0.686% (active); in assay [17], 1.21% (active).
As for `COc1cc(-c2nn(-c3ccc(NC(=O)Nc4ccc(Cl)c(C(F)(F)F)c4)cc3)cc2-c2ccncc2)ccc1Cl`, the growth in [1] was -1.8% (active); in assay [3], 8.56% (active); in assay [18], 25%; in assay [4], 23.1%; in [5], 10.7%; in [6], 25.9%. The growth in assay [7] is 10.9%; in assay [9] it was -1.19% (active); in assay [10], 15.1%; in assay [12] it was 4% (active); in assay [13], 13.4%; in assay [14], 8.22% (active). Also, the values for the growth in assay [15], in [16] and in assay [17] were 2.34% (active), -2.15% (active) and 6.77% (active), respectively.
